# Source: the supplement of paper PMC8728848
# The sample as a whole holds a higher share of the strongest signals than the screen did.
# Key:
# Test in all cases: glycan array binding signal (z-score within array); higher = stronger binding
# Settings in all cases: glycan notation: IUPAC condensed, linker removed
# [1] = molecular target: Fuc(a1-2)Gal(b1-3)GalNAc(b1-3)Gal
# How it was run: (§1)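 From the Consortium for Functional Glycomics database, 3228 arrays were curated, keeping only those whose protein sequence was available. Binding is given as a within-array Z-score averaged across arrays sharing a protein sequence and across linkers. Negative Z-scores can be read as non-binding.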
# [2] = molecular target: Fuc(a1-2)Gal(b1-3)[Fuc(a1-4)]GlcNAc(b1-2)Man(a1-3)[Fuc(a1-2)Gal(b1-3)[Fuc(a1-4)]GlcNAc(b1-2)Man(a1-3)]Man(b1-4)GlcNAc(b1-4)GlcNAc
# How it was run: as §1
# [3] = molecular target: Fuc(a1-2)Gal(b1-3)[Fuc(a1-4)]GlcNAc(b1-3)[Gal(b1-4)GlcNAc(b1-6)]Gal(b1-4)Glc
# How it was run: as §1
# [4] = molecular target: Fuc(a1-2)Gal(b1-4)GlcNAc(b1-3)[Fuc(a1-3)[Gal(b1-4)]GlcNAc(b1-6)]Gal(b1-4)Glc
# How it was run: as §1
# [5] = molecular target: Fuc(a1-2)Gal(b1-4)[Fuc(a1-3)]GlcNAc
# How it was run: as §1
# [6] = molecular target: Fuc(a1-2)Gal(b1-4)[Fuc(a1-3)]GlcNAc(b1-2)[Fuc(a1-2)Gal(b1-4)[Fuc(a1-3)]GlcNAc(b1-4)]Man(a1-3)[Fuc(a1-2)Gal(b1-4)[Fuc(a1-3)]GlcNAc(b1-2)Man(a1-6)]Man(b1-4)GlcNAc(b1-4)GlcNAc
# How it was run: as §1
# [7] = molecular target: Fuc(a1-2)[Gal(a1-3)]Gal(b1-3)GlcNAc(b1-2)Man(a1-3)[Fuc(a1-2)[Gal(a1-3)]Gal(b1-3)GlcNAc(b1-2)Man(a1-6)]Man(b1-4)GlcNAc(b1-4)GlcNAc
# How it was run: as §1
# [8] = molecular target: Fuc(a1-2)[Gal(a1-3)]Gal(b1-4)GlcNAc(b1-6)GalNAc
# How it was run: as §1
# [9] = molecular target: Fuc(a1-2)[GalNAc(a1-3)]Gal
# How it was run: as §1
# [10] = molecular target: Fuc(a1-2)[GalNAc(a1-3)]Gal(b1-3)GalNAc(a1-3)[Fuc(a1-2)]Gal(b1-4)GlcNAc
# How it was run: as §1
# [11] = molecular target: Fuc(a1-2)[GalNAc(a1-3)]Gal(b1-3)GlcNAc(b1-3)GalNAc
# How it was run: as §1
# [12] = molecular target: Fuc(a1-2)[GalNAc(a1-3)]Gal(b1-4)GlcNAc
# How it was run: as §1
# [13] = molecular target: Fuc(a1-2)[GalNAc(a1-3)]Gal(b1-4)GlcNAc(b1-3)[Fuc(a1-2)[GalNAc(a1-3)]Gal(b1-4)GlcNAc(b1-6)]GalNAc
# How it was run: as §1
# [14] = molecular target: Fuc(a1-2)[GalNAc(a1-3)]Gal(b1-4)GlcNAc(b1-6)GalNAc
# How it was run: as §1
# [15] = molecular target: Fuc(a1-2)[GalNAc(a1-4)]Gal(b1-4)GlcNAc
# How it was run: as §1
# [16] = molecular target: Gal(a1-3)Gal(b1-4)GlcNAc
# How it was run: as §1
# [17] = molecular target: Gal(b1-2)Gal
# How it was run: as §1
# [18] = molecular target: Gal(b1-3)GalNAc(b1-3)Gal(a1-4)Gal(b1-4)Glc
# How it was run: as §1
# [19] = molecular target: Gal(b1-3)GlcNAc(b1-2)Man(a1-3)[GlcNAc(b1-4)][Gal(b1-3)GlcNAc(b1-2)Man(a1-6)]Man(b1-4)GlcNAc(b1-4)GlcNAc
# How it was run: as §1
# [20] = molecular target: Gal(b1-3)GlcNAc(b1-3)GalNAc
# How it was run: as §1
# [21] = molecular target: Gal(b1-3)[Fuc(a1-4)]GlcNAc(b1-2)Man(a1-3)[Gal(b1-3)[Fuc(a1-4)]GlcNAc(b1-2)Man(a1-6)]Man(b1-4)GlcNAc(b1-4)[Fuc(a1-6)]GlcNAc
# How it was run: as §1
# [22] = molecular target: Gal(b1-3)[Neu5Ac(a2-6)]GalNAc
# How it was run: as §1
# [23] = molecular target: Gal(b1-4)GalNAc(b1-3)[Fuc(a1-2)]Gal(b1-4)GlcNAc
# How it was run: as §1
# [24] = molecular target: Gal(b1-4)GlcNAc(b1-2)Man(a1-3)[Man(a1-6)]Man(b1-4)GlcNAc(b1-4)GlcNAc
# How it was run: as §1
# [25] = molecular target: Gal(b1-4)GlcNAc(b1-2)Man(a1-6)[GlcNAc(b1-2)Man(a1-3)]Man(b1-4)GlcNAc(b1-4)GlcNAc
# How it was run: as §1
# [26] = molecular target: Gal(b1-4)GlcNAc(b1-3)Gal(b1-3)GlcNAc
# How it was run: as §1
# [27] = molecular target: Gal(b1-4)GlcNAc(b1-3)Gal(b1-4)GlcNAc(b1-2)[Gal(b1-4)GlcNAc(b1-3)Gal(b1-4)GlcNAc(b1-6)]Man(a1-6)[Gal(b1-4)GlcNAc(b1-3)Gal(b1-4)GlcNAc(b1-2)Man(a1-3)]Man(b1-4)GlcNAc(b1-4)GlcNAc
# How it was run: as §1
# [28] = molecular target: Gal(b1-4)GlcNAc(b1-3)Gal(b1-4)GlcNAc(b1-2)[Gal(b1-4)GlcNAc(b1-3)Gal(b1-4)GlcNAc(b1-6)]Man(a1-6)[Gal(b1-4)GlcNAc(b1-3)Gal(b1-4)GlcNAc(b1-2)Man(a1-3)]Man(b1-4)GlcNAc(b1-4)[Fuc(a1-6)]GlcNAc
# How it was run: as §1
# [29] = molecular target: Gal(b1-4)GlcNAc(b1-3)Gal(b1-4)GlcNAc(b1-3)Gal(b1-4)GlcNAc(b1-3)Gal(b1-4)GlcNAc(b1-3)Gal(b1-4)GlcNAc(b1-2)Man(a1-3)[Gal(b1-4)GlcNAc(b1-3)Gal(b1-4)GlcNAc(b1-3)Gal(b1-4)GlcNAc(b1-3)Gal(b1-4)GlcNAc(b1-3)Gal(b1-4)GlcNAc(b1-2)Man(a1-6)]Man(b1-4)GlcNAc(b1-4)[Fuc(a1-6)]GlcNAc
# How it was run: as §1
binder,measurement,setting,value
PfulAvr4 (Pseudocercospora fuligena) (protein) HHHHHHDYKDDDDKTYVQDKTPAFVCPAADIKTTKCLGPKDCLYPSPKTCNGYIQCSPADDSYLTGIIHEMPCPSGLLWNDNKKWCDWPENTTCGLVKSAGATEVDATKQGPTPGKYHG,glycan array binding signal (z-score),[1],-0.098
same,glycan array binding signal (z-score),[2],1.42
same,glycan array binding signal (z-score),[3],-0.112
same,glycan array binding signal (z-score),[4],-0.102
same,glycan array binding signal (z-score),[5],-0.091
same,glycan array binding signal (z-score),[6],0.683
same,glycan array binding signal (z-score),[7],-0.05
same,glycan array binding signal (z-score),[8],-0.112
same,glycan array binding signal (z-score),[9],-0.132
same,glycan array binding signal (z-score),[10],1.31
same,glycan array binding signal (z-score),[11],-0.06
same,glycan array binding signal (z-score),[12],-0.151
same,glycan array binding signal (z-score),[13],-0.133
same,glycan array binding signal (z-score),[14],-0.129
same,glycan array binding signal (z-score),[15],-0.135
same,glycan array binding signal (z-score),[16],-0.07
same,glycan array binding signal (z-score),[17],-0.01
same,glycan array binding signal (z-score),[18],-0.044
same,glycan array binding signal (z-score),[19],0.682
same,glycan array binding signal (z-score),[20],-0.105
same,glycan array binding signal (z-score),[21],0.612
same,glycan array binding signal (z-score),[22],0.215
same,glycan array binding signal (z-score),[23],-0.141
same,glycan array binding signal (z-score),[24],1.71
same,glycan array binding signal (z-score),[25],-0.136
same,glycan array binding signal (z-score),[26],-0.04
same,glycan array binding signal (z-score),[27],1.38
same,glycan array binding signal (z-score),[28],-0.13
same,glycan array binding signal (z-score),[29],0.048
